Results filed as inconclusive are left out. Where a call stands in place of a potency, no number is given. The source made the active and inactive calls. Calls follow the shape of the dose curve; as a rule, active = well fitted curve in the direction sought with a large enough effect; inconclusive = small, poorly fitted or top-dose-only effect, or another doubt; inactive = no such curve, though single readings can be large; an effect the other way counts as inactive or inconclusive.
What was measured:
[1] = qHTS of pediatric cancer cell lines to identify multiple opportunities for drug repurposing: Confirmatory screen for BT-12 cells (AID 1347112); also: nearly all actives have a fitted effect of over 55% in size
Outline: (§1)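 Cells (500-1,000/well) in growth media were settled 5 h at 37 degrees C, then given compounds for 48 h. Viability was read as CellTiter-Glo luminescence. Primary runs used MIPE at 11 points (0.78 nM-46 µM) and NPC at 8 points (0.59 nM-46 µM); follow-ups used 11 points.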

[2] = qHTS of pediatric cancer cell lines to identify multiple opportunities for drug repurposing: Confirmatory screen for LAN-5 cells (AID 1347113); also: nearly all actives have a fitted effect of over 65% in size; also: potency is read from the fitted curve at half-maximal effect
Outline: as §1

[3] = qHTS of pediatric cancer cell lines to identify multiple opportunities for drug repurposing: Confirmatory screen for DAOY cells (AID 1347114); also: nearly all actives have a fitted effect of over 65% in size
Outline: (§2)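 Viability measured as metabolically active cells via CellTiter-Glo luminescence following 48 hours of compound exposure, 11-point dilutions in confirmatory testing. 500-1,000 cells/well plated 5 hours before dosing; controls were DMSO and 2.3 µM bortezomib.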

[4] = qHTS of pediatric cancer cell lines to identify multiple opportunities for drug repurposing: Confirmatory screen for NB-EBc1 cells (AID 1347115);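 also: cells exposed to compound for 48 h before the viability read; nearly all actives have a fitted effect of over 45% in size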
Outline: as §1

[5] = qHTS of pediatric cancer cell lines to identify multiple opportunities for drug repurposing: Confirmatory screen for BT-37 cells (AID 1347117); also: nearly all actives have a fitted effect of over 55% in size; also: potency is read from the fitted curve at half-maximal effect
Outline: as §1

[6] = qHTS of pediatric cancer cell lines to identify multiple opportunities for drug repurposing: Confirmatory screen for TC32 cells (AID 1347118); conditions: TC32 Ewing sarcoma cells viability qHTS;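 also: potency is read from the fitted curve at half-maximal effect; cells exposed to compound for 48 h before the read; nearly all actives have a fitted effect of over 65% in size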
Outline: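 Measured quantity: luminescence from CellTiter-Glo, reflecting metabolically active TC32 cells following 48 h of compound. Curves came straight from multi-point titrations, with 8 or 11 points in primary and 11 in confirmatory screening.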

[7] = qHTS of pediatric cancer cell lines to identify multiple opportunities for drug repurposing: Confirmatory screen for control Hh wild type fibroblast cells (AID 1347121); also: nearly all actives have a fitted effect of over 70% in size
Outline: as §1

[8] = qHTS of pediatric cancer cell lines to identify multiple opportunities for drug repurposing: Confirmatory screen for U-2 OS cells (AID 1347122); also: nearly all actives have a fitted effect of over 65% in size
Outline: as §1

[9] = qHTS of pediatric cancer cell lines to identify multiple opportunities for drug repurposing: Confirmatory screen for SJ-GBM2 cells (AID 1347116); also: nearly all actives have a fitted effect of over 60% in size
Outline: as §2

[10] = qHTS of pediatric cancer cell lines to identify multiple opportunities for drug repurposing: Confirmatory screen for MG 63 (6-TG R) cells (AID 1347119); also: nearly all actives have a fitted effect of over 55% in size
Outline: as §1

Structure (SMILES)	outcome [1]	Potency [2]	outcome [3]	outcome [4]	Potency [5]	Potency [6]	outcome [7]	outcome [8]	outcome [9]	outcome [10]
O=C(Cn1ccnc1[N+](=O)[O-])NCc1ccccc1	inactive	inactive	inactive	inactive	inactive	1.85 µM (active)	inactive	inactive	–	–
CC(=O)[C@@]1(O)CC[C@H]2[C@@H]3C[C@H](C)C4=CC(=O)C=C[C@]4(C)[C@@]3(F)[C@@H](O)C[C@@]21C	inactive	inactive	inactive	inactive	inactive	2.93 µM (active)	inactive	inactive	inactive	inactive
COc1cc(C(=O)NCCCCCC(=O)O)cc(OC)c1OC	inactive	–	inactive	inactive	inactive	–	inactive	inactive	–	inactive
CC(=O)OCC(=O)[C@@]1(O)CC[C@H]2[C@@H]3CCC4=CC(=O)C=C[C@]4(C)[C@@]3(F)[C@@H](O)C[C@@]21C	–	14.7 µM (active)	inactive	–	16.5 µM (active)	14.7 µM (active)	–	inactive	–	–
